What was measured:
Assay in all cases: log2 ratio of Biotin-Ahx-Ub-VS probe labelling (fragment/DMSO); higher = less target engagement (more negative = stronger competition), active = hit call of the paper (q ≤ 0.05, log2 ratio ≤ -1)
Settings in all cases: compound concentration: 200 uM; treatment time: 3 h
USP19 = target: T1, USP19 (UniProt O94966)
T1 sequence (whole entry): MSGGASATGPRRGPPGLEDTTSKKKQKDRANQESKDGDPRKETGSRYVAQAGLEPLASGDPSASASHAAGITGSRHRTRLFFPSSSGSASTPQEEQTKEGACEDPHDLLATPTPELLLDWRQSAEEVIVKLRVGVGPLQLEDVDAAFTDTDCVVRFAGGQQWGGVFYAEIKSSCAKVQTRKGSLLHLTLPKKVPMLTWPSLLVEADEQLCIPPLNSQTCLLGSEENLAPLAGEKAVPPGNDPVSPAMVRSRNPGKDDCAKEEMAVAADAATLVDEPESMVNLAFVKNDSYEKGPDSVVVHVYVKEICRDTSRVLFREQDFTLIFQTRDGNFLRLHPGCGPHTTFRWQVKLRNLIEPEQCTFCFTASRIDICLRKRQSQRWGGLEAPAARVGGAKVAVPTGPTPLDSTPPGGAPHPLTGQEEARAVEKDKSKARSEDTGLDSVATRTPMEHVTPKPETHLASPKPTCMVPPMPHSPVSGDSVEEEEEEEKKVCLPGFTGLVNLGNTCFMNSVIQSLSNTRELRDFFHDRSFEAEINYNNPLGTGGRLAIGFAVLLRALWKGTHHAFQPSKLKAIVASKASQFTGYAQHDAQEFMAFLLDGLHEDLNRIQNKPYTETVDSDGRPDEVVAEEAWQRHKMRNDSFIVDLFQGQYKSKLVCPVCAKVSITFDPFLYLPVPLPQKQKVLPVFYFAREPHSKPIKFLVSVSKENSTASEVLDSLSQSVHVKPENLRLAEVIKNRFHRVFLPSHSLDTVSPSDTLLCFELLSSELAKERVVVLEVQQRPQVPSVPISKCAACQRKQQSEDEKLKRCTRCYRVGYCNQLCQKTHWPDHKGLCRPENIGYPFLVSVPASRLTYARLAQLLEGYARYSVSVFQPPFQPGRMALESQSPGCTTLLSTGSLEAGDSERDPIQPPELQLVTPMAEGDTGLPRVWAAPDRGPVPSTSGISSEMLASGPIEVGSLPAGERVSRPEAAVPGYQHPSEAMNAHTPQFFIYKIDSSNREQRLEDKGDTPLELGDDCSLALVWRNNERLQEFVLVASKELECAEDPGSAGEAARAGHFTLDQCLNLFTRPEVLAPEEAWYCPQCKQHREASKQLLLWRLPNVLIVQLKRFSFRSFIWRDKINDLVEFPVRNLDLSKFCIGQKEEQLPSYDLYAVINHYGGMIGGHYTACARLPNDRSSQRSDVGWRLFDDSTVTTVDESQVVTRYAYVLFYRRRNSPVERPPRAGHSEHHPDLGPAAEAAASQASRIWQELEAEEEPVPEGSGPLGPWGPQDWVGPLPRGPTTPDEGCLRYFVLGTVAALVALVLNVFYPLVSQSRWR
How it was run: (§1)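 HEK293T lysate (495 µg per sample, in Tris/CHAPS/IGEPAL buffer with protease inhibitors) was exposed in triplicate for 3 h to fragment at 200 µM or to vehicle, then to Biotin-Ahx-Ub-VS at 0.5 µM final for 1 h. Labelled DUBs were enriched on NeutrAvidin, digested with LysC and trypsin, and analysed by diaPASEF LC-MS/MS. Spectronaut label-free quantities were normalised to the global median, and values are average log2 ratios of fragment over vehicle from an unpaired t-test. Only proteins with ≥2 unique peptides were used.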

USP22 = target: T2, USP22 (UniProt Q9UPT9)
T2 sequence (whole entry): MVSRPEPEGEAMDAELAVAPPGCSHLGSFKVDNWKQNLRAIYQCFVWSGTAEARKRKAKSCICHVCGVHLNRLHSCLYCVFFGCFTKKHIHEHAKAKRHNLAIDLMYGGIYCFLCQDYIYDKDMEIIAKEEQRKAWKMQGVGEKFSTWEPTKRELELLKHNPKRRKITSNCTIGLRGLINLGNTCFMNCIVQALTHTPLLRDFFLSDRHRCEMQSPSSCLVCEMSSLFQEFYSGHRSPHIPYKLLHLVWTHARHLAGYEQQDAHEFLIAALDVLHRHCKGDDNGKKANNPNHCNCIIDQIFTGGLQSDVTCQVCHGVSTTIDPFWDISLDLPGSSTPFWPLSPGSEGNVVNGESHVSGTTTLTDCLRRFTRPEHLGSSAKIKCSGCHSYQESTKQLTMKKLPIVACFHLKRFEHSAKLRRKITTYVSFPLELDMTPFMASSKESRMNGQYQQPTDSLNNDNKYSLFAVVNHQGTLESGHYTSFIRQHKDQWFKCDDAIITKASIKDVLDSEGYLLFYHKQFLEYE
How it was run: as §1

USP24 = USP24 (UniProt Q9UPU5)
USP24, sequence (Q9UPU5 whole entry): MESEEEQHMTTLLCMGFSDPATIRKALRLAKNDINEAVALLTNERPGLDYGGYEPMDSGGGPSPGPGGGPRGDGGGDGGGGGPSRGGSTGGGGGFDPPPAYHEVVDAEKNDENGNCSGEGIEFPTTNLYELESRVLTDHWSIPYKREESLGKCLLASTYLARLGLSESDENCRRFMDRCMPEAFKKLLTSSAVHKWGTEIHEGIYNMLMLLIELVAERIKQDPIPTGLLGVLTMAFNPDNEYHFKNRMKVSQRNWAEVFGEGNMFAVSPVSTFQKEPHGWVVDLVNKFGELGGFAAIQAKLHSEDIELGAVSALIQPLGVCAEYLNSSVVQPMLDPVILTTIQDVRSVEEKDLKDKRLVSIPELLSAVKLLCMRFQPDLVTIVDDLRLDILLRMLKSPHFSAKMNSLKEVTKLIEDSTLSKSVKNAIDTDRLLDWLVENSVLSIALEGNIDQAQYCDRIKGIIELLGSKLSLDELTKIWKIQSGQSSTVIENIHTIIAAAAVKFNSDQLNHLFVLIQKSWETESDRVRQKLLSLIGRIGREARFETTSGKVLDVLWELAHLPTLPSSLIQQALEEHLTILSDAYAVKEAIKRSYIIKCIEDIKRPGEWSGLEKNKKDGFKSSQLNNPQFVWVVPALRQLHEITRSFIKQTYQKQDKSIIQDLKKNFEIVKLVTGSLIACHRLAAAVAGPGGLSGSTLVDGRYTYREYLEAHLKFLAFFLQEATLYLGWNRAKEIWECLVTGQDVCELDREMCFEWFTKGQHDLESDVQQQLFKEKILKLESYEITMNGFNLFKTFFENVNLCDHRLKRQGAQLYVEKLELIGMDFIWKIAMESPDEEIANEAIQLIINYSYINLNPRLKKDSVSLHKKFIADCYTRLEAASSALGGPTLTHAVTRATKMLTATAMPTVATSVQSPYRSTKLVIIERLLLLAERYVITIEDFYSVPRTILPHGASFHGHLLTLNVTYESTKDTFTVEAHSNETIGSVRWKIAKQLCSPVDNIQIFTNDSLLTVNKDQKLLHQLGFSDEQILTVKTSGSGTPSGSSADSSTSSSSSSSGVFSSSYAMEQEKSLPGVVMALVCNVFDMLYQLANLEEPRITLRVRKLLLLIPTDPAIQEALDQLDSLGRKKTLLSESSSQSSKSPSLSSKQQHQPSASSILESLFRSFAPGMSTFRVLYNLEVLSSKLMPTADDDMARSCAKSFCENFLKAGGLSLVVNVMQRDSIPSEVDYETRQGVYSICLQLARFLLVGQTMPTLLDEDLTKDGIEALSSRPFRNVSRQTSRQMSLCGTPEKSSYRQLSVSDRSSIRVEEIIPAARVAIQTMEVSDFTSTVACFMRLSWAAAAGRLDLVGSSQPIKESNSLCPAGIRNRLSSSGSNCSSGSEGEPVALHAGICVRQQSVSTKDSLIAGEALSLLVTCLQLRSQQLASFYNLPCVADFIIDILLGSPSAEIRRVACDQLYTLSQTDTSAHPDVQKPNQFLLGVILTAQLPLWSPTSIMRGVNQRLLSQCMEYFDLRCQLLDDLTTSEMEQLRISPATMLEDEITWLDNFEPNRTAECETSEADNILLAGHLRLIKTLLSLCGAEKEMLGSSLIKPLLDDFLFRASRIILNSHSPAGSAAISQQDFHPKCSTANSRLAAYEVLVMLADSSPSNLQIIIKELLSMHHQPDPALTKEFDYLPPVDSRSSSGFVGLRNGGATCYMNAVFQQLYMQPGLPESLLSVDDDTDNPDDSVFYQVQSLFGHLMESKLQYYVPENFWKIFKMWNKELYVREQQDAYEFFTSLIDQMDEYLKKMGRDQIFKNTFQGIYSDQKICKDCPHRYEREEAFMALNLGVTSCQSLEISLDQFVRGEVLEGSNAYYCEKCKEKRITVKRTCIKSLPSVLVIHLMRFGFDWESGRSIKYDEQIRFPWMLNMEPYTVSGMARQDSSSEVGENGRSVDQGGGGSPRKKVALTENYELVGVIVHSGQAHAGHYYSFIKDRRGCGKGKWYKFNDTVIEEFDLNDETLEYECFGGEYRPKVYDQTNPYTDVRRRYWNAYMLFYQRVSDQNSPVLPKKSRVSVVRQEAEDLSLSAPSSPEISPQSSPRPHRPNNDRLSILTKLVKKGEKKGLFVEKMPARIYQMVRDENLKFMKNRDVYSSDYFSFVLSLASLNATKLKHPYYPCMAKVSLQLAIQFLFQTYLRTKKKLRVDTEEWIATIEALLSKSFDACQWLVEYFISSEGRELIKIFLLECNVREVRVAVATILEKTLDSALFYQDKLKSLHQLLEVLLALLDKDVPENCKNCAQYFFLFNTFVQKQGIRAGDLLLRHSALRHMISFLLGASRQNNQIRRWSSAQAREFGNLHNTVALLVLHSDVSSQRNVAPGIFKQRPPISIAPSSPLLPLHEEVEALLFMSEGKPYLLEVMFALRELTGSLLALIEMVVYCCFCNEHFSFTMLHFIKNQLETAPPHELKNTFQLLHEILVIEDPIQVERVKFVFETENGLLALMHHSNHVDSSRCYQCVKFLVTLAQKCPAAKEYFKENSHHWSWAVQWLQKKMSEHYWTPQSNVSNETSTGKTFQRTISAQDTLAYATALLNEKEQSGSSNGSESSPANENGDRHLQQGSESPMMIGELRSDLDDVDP
How it was run: as §1

USP25 = target: T3, USP25 (UniProt Q9UHP3)
T3 sequence (whole entry): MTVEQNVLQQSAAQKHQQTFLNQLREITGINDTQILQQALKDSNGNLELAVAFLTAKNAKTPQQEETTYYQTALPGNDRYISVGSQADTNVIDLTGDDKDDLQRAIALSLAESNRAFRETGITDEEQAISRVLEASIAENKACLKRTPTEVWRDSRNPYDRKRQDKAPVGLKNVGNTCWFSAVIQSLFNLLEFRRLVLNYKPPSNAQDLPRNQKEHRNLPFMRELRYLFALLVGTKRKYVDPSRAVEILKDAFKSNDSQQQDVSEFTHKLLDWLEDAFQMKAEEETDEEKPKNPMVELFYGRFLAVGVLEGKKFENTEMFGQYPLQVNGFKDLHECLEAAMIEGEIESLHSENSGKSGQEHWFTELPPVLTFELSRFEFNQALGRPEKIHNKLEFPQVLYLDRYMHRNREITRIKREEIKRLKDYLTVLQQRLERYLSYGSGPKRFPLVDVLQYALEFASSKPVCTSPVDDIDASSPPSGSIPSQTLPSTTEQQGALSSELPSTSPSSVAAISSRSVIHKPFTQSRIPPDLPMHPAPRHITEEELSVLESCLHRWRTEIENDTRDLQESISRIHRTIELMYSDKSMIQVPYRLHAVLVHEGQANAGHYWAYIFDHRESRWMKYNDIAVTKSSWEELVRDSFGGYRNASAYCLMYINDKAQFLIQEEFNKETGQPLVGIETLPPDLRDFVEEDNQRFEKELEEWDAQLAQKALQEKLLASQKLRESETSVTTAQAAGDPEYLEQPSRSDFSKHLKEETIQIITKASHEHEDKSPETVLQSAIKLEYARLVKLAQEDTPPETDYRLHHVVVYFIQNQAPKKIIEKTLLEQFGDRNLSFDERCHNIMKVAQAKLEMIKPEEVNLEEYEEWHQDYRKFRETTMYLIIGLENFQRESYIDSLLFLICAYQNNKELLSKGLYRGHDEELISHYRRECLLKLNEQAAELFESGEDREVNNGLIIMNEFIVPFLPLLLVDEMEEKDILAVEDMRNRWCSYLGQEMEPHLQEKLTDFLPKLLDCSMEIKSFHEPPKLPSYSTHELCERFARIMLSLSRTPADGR
How it was run: as §1

USP28 = target: T4, USP28 (UniProt Q96RU2)
T4 sequence (whole entry): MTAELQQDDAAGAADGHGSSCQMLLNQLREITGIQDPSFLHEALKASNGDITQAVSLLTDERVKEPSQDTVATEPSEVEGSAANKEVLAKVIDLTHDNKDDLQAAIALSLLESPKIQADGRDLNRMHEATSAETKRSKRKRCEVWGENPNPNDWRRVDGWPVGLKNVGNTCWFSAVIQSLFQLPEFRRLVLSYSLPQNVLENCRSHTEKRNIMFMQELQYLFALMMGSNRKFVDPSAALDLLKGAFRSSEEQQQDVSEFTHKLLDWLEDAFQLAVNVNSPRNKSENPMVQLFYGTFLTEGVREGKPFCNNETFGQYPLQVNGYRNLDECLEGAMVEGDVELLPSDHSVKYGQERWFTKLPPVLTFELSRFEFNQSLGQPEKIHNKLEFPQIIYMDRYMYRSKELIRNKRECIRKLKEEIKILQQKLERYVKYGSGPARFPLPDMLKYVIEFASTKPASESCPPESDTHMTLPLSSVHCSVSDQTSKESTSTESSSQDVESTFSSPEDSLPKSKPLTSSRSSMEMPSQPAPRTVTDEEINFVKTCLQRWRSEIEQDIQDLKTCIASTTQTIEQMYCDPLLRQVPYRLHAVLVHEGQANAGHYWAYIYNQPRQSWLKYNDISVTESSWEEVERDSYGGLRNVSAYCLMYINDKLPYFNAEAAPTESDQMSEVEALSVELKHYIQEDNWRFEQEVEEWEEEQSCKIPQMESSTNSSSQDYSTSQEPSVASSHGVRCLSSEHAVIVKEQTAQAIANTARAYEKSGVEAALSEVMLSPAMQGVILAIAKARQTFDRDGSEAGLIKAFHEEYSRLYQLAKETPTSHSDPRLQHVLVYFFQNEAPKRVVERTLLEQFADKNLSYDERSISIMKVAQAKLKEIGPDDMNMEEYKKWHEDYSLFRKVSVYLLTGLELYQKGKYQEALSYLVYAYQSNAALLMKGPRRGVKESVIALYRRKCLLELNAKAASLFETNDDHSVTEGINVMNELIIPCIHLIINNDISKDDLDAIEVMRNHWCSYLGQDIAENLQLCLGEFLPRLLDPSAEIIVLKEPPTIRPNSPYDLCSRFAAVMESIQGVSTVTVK
How it was run: as §1

Measured: log2 ratio of Biotin-Ahx-Ub-VS probe labelling

Cc1cnc2[nH]cc(CCNC(=O)CCl)c2c1
inactive: USP19 -0.044 | USP22 -0.375 | USP24 -0.209 | USP25 -0.347 | USP28 -0.759
